Assay outcomes: PubChem BioAssay, NMMLSC
In the library only some 0.93% were active in any assay of this set; here they are far more common.
RPL19A-GFP yeast: modulators of TOR pathway RPL19A-GFP in S. cerevisiae; percent response vs DMSO, % at 10 µM; S. cerevisiae RPL19A-GFP strain, flow cytometry, 3 h; active compounds read low; actives 0.3% (n = 330,000);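 active means percent response vs DMSO below 50%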;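 further: median channel GFP fluorescence of the barcoded RPL19A-GFP strain; ratio of sample median GFP to plate DMSO average so 100% = DMSO; lower means less RPL19A-GFP as with rapamycin TOR inhibition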
CIT2-GFP yeast: yeast TOR pathway CIT2-GFP modulation; GFP response vs DMSO, % at 10 µM; actives 0.065% (n = 320,000); S. cerevisiae CIT2-GFP strain, flow cytometry, 3 h; 100 means same as DMSO wells;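 active means GFP response relative to DMSO above a set limit, near the screen mean plus 3 SD, cut at about 150% in these data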;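 further: ratio of well median GFP fluorescence to mean of DMSO wells on the plate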
MEP2 TOR yeast: modulators of TOR pathway MEP2-GFP in S. cerevisiae. S. cerevisiae MEP2-GFP strain, flow cytometry GFP, 3 h; 100% = DMSO control level. GFP response vs DMSO, % at 10 µM. actives 0.51% (n = 330,000). AID 2016;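 active means GFP response versus DMSO above a set limit, roughly screen mean plus 3 SD, cut at about 180% in these data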;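 further: median GFP fluorescence of the barcode-gated MEP2-GFP cells per well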
LAP4-GFP MLPCN: alters LAP4-GFP fluorescence in TOR pathway yeast screen | AID 2023 | S. cerevisiae LAP4-GFP multiplex, flow cytometry GFP, 3 h; median GFP as percent of DMSO wells | actives 0.34% (n = 320,000) | GFP response vs DMSO, % at 10 µM;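 active means GFP response vs DMSO above a set limit, about the screen mean plus 3 SD, cut at about 150% in these data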
AGP1-GFP MLPCN: alters AGP1-GFP fluorescence in TOR pathway yeast screen. S. cerevisiae AGP1-GFP multiplex flow cytometry, 3 h; GFP as percent of DMSO wells. GFP response vs DMSO, % at 10 µM. actives 0.02% (n = 320,000). AID 2066;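 active means GFP response relative to DMSO above a set limit, near screen average plus 3 SD, cut at about 150% in these data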;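 further: median GFP channel fluorescence of the gated AGP1 strain per well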
LAP4-GFP pick2: yeast LAP4-GFP modulation, second cherry pick; shares compounds with LAP4-GFP MLPCN; S. cerevisiae LAP4-GFP strain, flow cytometry GFP, 3 h; GFP response vs DMSO, % at 10 µM; actives 20% (n = 590); AID 2621;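 active means GFP signal as percent of the solvent control above about 150%, meaning raised reporter expression, limit read from the data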;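 further: ratio of well median GFP fluorescence to plate DMSO mean so 100% = DMSO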
MEP2-GFP pick2: second confirmation of modulators of TOR reporter MEP2-GFP in yeast | shares compounds with LAP4-GFP MLPCN | S. cerevisiae MEP2-GFP strain, flow cytometry GFP, 3 h | GFP response vs DMSO, % at 10 µM | actives 10% (n = 590) | AID 2622;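 active means GFP signal above 150% of the solvent control wells, that is a rise of more than half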;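 further: median channel GFP fluorescence of all gated yeast cells per well; ratio of median GFP to plate DMSO average so 100% = DMSO level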
RPL19A-GFP pick2: second confirmation of modulators of TOR reporter RPL19A-GFP in yeast | S. cerevisiae RPL19A-GFP strain, flow cytometry GFP, 3 h; active compounds read low; 100% means same as DMSO wells | actives 3% (n = 590) | shares compounds with LAP4-GFP MLPCN | GFP response vs DMSO, % at 10 µM | AID 2623;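 active means under 65% GFP response relative to DMSO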;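 further: median GFP channel fluorescence per well over the all cells gate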
CIT2-GFP pick2: second confirmation of modulators of TOR reporter CIT2-GFP in yeast; actives 8% (n = 590); S. cerevisiae CIT2-GFP strain, flow cytometry GFP, 3 h; DMSO control wells read 100%; shares compounds with LAP4-GFP MLPCN; GFP response vs DMSO, % at 10 µM; AID 2624;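 active means GFP response vs DMSO above about 150%, limit read from the data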;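 further: median green fluorescence per well over all gated yeast cells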
AGP1-GFP pick2: second confirmation of modulators of TOR reporter AGP1-GFP in yeast. shares compounds with LAP4-GFP MLPCN. percent response vs DMSO, % at 10 µM. AID 2643. S. cerevisiae AGP1-GFP strain, flow cytometry GFP, 3 h. 590 tested, under 10 active;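 active means over 150 percent of DMSO response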;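 further: median GFP channel fluorescence over all cells without mother daughter split; sample median GFP divided by mean DMSO control so 100% equals DMSO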
s288c autofluor: counter-screen for compound autofluorescence in yeast s288c cells; shares compounds with LAP4-GFP MLPCN; S. cerevisiae s288c, 520 nm autofluorescence, flow cytometry, 3 h; active compounds read high; zero means same as solvent-only cells; fluorescence change (kMESF span) at 33 µM; 610 tested, under 10 active; AID 2757;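 active means fluorescence span over the dose series, or activity score, above about 33, limit read from the data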
Yeast autofl DR: TOR screen hit shows autofluorescence in yeast s288c. shares compounds with LAP4-GFP MLPCN. S. cerevisiae s288c parental, compound autofluorescence, flow cytometry, 3 h. fluorescence change (span) at 33 µM. 110 tested, under 10 active;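 active means fluorescence change span, or the activity score built from it, above 25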
TORC1 bypass: wildtype yeast growth loss with TORC1 bypass cells unaffected. growth rating (0-3) at 30 µM. AID 504456. S. cerevisiae BY4741 spot growth rating, 48-72 h; active compounds read low. shares compounds with LAP4-GFP MLPCN. 120 tested, under 10 active;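 active means growth rating at most 1 for wild type yeast while the TORC1 bypass strain still grows fully, rated 3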
Active calls of the source: *; . = not tested or not shown; [ ] = another dose, or the depositor's remark.

SMILES	RPL19A-GFP yeast	CIT2-GFP yeast	MEP2 TOR yeast	LAP4-GFP MLPCN	AGP1-GFP MLPCN	s288c autofluor	others
CCN1C/C(=C/c2cccs2)c2nc3ccccc3c(C(=O)O)c2C1	92	95	149	104	97	.
O=C1c2sc3nc4ccccc4n3c2C(=O)N1c1ccccc1Cl	66	84	99	192*	81	1.9	LAP4-GFP pick2=138;MEP2-GFP pick2=158*;RPL19A-GFP pick2=75;CIT2-GFP pick2=104;AGP1-GFP pick2=81
O=C(O)CC(=O)Nc1cc(Cl)ccc1O	93	96	108	96	98	.	LAP4-GFP pick2=97;MEP2-GFP pick2=106;RPL19A-GFP pick2=99;CIT2-GFP pick2=102;AGP1-GFP pick2=99
COc1ccc(-c2cc(C(F)F)n3ncc(C(=O)NCC4CCCO4)c3n2)cc1 (stereo not given)	92	174*	93	89	73	.	LAP4-GFP pick2=99;MEP2-GFP pick2=100;RPL19A-GFP pick2=100;CIT2-GFP pick2=106;AGP1-GFP pick2=96
CCN(CC)c1ccc(C(=O)O)cc1	98	97	96	99	93	.
O=S(=O)(NN1CCOCC1)c1ccc(Br)cc1	96	92	95	95	94	.
Cc1cc(Cl)ccc1OC(C)C(=O)NNC(=O)C1CCCCC1C(=O)O (stereo not given)	109	89	103	89	98	.
CC1=C/C(=N\OS(=O)(=O)c2ccccc2)C(C(C)C)=CC1=O	86	60	92	191*	75	1.1	LAP4-GFP pick2=172*;MEP2-GFP pick2=157*;RPL19A-GFP pick2=96;CIT2-GFP pick2=117;AGP1-GFP pick2=75
O=C1c2cccc3c([N+](=O)[O-])ccc(c23)C(=O)N1c1ccccn1	115	191*	301*	193*	83	13	LAP4-GFP pick2=193*;MEP2-GFP pick2=324*;RPL19A-GFP pick2=122;CIT2-GFP pick2=196*;AGP1-GFP pick2=114
COc1ccc(NC(=S)N2CCC(C(O)(c3ccccc3)c3ccccc3)CC2)cc1	107	101	99	96	100	.
CCS(=O)(=O)Nc1ccc(C2=NN(C(=O)c3ccccc3)C(c3cccs3)C2)cc1 (stereo not given)	97	95	98	97	101	.
Cc1cc(=O)c(C(=O)Nc2ccc(N3CCOCC3)cc2N2CCOCC2)nn1-c1ccccc1Cl	102	92	98	101	98	.
CC(OC(=O)CCC(=O)c1ccc(Cl)s1)C(=O)NC1(C#N)CCCCC1 (stereo not given)	95	119	98	104	92	.
CCN(CC)c1ccc2cc(-c3nnc(-c4ccccc4)o3)c(=O)oc2c1	89	83	95	97	81	.
CCSc1ccc(-c2nn(-c3ccccc3)cc2/C=C(/C#N)C(=O)NC)cc1	60	82	171	74	68	.	LAP4-GFP pick2=92;MEP2-GFP pick2=94;RPL19A-GFP pick2=102;CIT2-GFP pick2=110;AGP1-GFP pick2=95
CC(=O)NCC1CCN(C(=O)C2CCC(=O)N(CCc3cccc(F)c3)C2)CC1 (stereo not given)	108	.	113	93	99	.
O=C(CSc1ccc(F)cc1)Nc1cccc(S(=O)(=O)N2CCOCC2)c1	87	87	102	170*	112	.	LAP4-GFP pick2=102;MEP2-GFP pick2=98;RPL19A-GFP pick2=100;CIT2-GFP pick2=107;AGP1-GFP pick2=97
CNc1nc(N)c([N+](=O)[O-])c(Nc2ccc(F)cc2)n1	.	.	.	.	.	.	Yeast autofl DR=0.42;TORC1 bypass=3
Cc1ccc(S(=O)(=O)ON2C(=O)c3ccccc3C2=O)c(C)c1	61	70	99	122	57	1.3	LAP4-GFP pick2=132;MEP2-GFP pick2=168*;RPL19A-GFP pick2=71;CIT2-GFP pick2=122;AGP1-GFP pick2=87
COc1ccc(C(=O)/C=C2/C(=O)Nc3ccccc32)c(OC)c1	94	80	87	137	88	0.1
CCN=C1S/C(=C\c2ccc(N3CCOCC3)cc2C)C(=O)N1CC	109	110	106	97	104	.
O=C(COC(=O)c1ccccc1C(=O)OCC(=O)NCCc1c[nH]c2ccccc12)NCCc1c[nH]c2ccccc12	97	131	95	155*	96	.	LAP4-GFP pick2=102;MEP2-GFP pick2=98;RPL19A-GFP pick2=97;CIT2-GFP pick2=102;AGP1-GFP pick2=99
COCC1CCCN(C(=O)c2ccc(OC3CCN(Cc4ccccn4)CC3)cc2)C1 (stereo not given)	100	99	106	108	103	.
CCOc1ccc(Nc2nc(N)c([N+](=O)[O-])c(NCc3ccccc3)n2)cc1	100	97	104	110	110	.
CCSc1nnc(NC(=O)c2ccccn2)s1	100	97	104	175*	84	0.51	Yeast autofl DR=0.16;TORC1 bypass=0
SMILES	RPL19A-GFP yeast	CIT2-GFP yeast	MEP2 TOR yeast	LAP4-GFP MLPCN	AGP1-GFP MLPCN	s288c autofluor	others
O=C(OCC(=O)N1CCc2ccccc21)[C@@H]1CC(O)CN1S(=O)(=O)c1ccc(Cl)cc1 (stereo not given in full)	96	107	101	99	100	.
Fc1ccc(NC(=S)Nc2ccc3nccnc3c2)cc1	66	72	93	171*	40	.	LAP4-GFP pick2=103;MEP2-GFP pick2=100;RPL19A-GFP pick2=101;CIT2-GFP pick2=104;AGP1-GFP pick2=98
CCCCOc1ccc(C2OC34CCCCC3C(C#N)(C#N)C2(C#N)C(=N)O4)cc1 (stereo not given)	102	99	104	92	104	.
CCOc1ccc(N2C(=O)CN=C2Nc2ccccc2Cl)cc1	93	95	89	88	86	.
Cc1ccc(S(=O)(=O)NCC(=O)OCC(=O)c2ccc(Cl)s2)cc1	106	102	105	89	97	.
O=c1oc2cc(Oc3c([N+](=O)[O-])cc(C(F)(F)F)cc3[N+](=O)[O-])ccc2c2c1CCCC2	70	76	91	294*	86	0
COc1cc(C(=O)OC2CC3CCC2(C)C3(C)C)ccc1OC(C)=O (stereo not given)	96	92	102	103	95	.
COc1cc2[nH]c3c(Cl)ncnc3c2cc1OC	110	107	128	109	105	.
COc1ccc(NC(=O)Nc2ccc(F)cc2F)c(C)c1	96	93	105	108	104	.
Cc1ccc(S(=O)(=O)Nc2ccc(C(OC(=O)c3ccccc3[N+](=O)[O-])(C(F)(F)F)C(F)(F)F)cc2)cc1	100	101	102	86	96	.
